The sample as a whole holds a higher share of hits than the screen did.
AMA1 RON2 block = disrupts binding of P. falciparum AMA1 to RON2 | AlphaScreen AMA1-biotinylated RON2 peptide binding | Potency, µM (doses to about 58.2 µM), usual class: inhibitors | 360,000 compounds, 0.2% hits | AID 720542; active = well fitted inhibition curve with a large enough effect; inconclusive = small, poorly fitted or top-dose-only effect; inactive = no such curve, though single readings can be large or run the other way; note: nearly all actives have a fitted effect of over 45% in size
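AMA1 (3D7) with his tag at 25 nM final met compounds first, then biotinylated RON2 peptide at 25 nM; detection used donor plus acceptor beads, 10 µg/mL apiece, read by AlphaScreen after 30 min at room temperature.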
LASV entry inh = Lassa virus entry inhibition; Lassa virus pseudotype entry inhibition, cell reporter; Potency, µM (series often up to 37.9 µM), usual class: inhibitors; 300,000 compounds, 1.2% hits; AID 540256; calls by dose curve; tested in HEK293 cells; note: nearly all actives have a fitted effect of over 50% in size
Marburg entry inh = blocks Marburg virus binding to or entry into cells; Potency, µM (titrated, usually from 37.8 µM), hits mostly inhibitors; 300,000 compounds, 1.8% hits; AID 540276; Marburg virus pseudotyped entry inhibition, cell reporter; calls by dose curve; tested in HEK293 cells
CHX counter = affects cycloheximide protein synthesis inhibition readout, counter-screen | max response, % | 300,000 compounds, 12% hits | cell reporter, cycloheximide protein synthesis inhibition counterscreen | AID 2314; in the data active = max response mostly above about 13%, no sharp cut-off; inactive = mostly below about 14%; note: read at 38.3 µM for the half of the compounds with a filed dose
Shiga toxin inh = blocks Shiga toxin action in Vero cells; Vero cells, Shiga toxin protein synthesis inhibition reporter; inhibition, % at 38.7 µM; 290,000 compounds, 9.2% hits; AID 2315; in the data active = inhibition mostly above about 28%, no sharp cut-off; inactive = mostly below about 43%
Each line names hits and unclear results; the compound was inactive in the other large screens.

NS(=O)(=O)c1ccc(NC(=O)CSc2nc3ccccc3[nH]2)cc1	none (no result: LASV entry inh)
COc1ccc(/C=N/NC(=O)c2cc(C)oc2C)cc1OCc1ccccc1	LASV entry inh inconclusive, Marburg entry inh inconclusive, CHX counter 12
N=c1c2c3c(sc2ncn1Cc1ccco1)CCCCC3	CHX counter 21
Cc1cc(=O)[nH]c(NN=C2C3CC4CC(C3)CC2C4)n1	CHX counter 18 (no result: LASV entry inh, Marburg entry inh)
Cc1cc(C(=O)COC(=O)C2=COCCO2)c(C)n1-c1ccc2c(c1)OCO2	CHX counter 66, Shiga toxin inh 138
O=C(NCCc1nnc2ccccn12)c1cccs1	CHX counter 36, Shiga toxin inh 51 (no result: LASV entry inh, Marburg entry inh)
O=C(NNC(=O)C1C2C=CC(C2)C1C(=O)O)c1ccccc1O (centres undefined)	CHX counter 17, Shiga toxin inh 50
c1ccc(OCCSc2nnnn2C2CCCCC2)cc1	LASV entry inh 14µM, CHX counter 30, Shiga toxin inh 95
O=C(NC(=S)Nc1ccccc1O)c1ccccc1Cl	Marburg entry inh inconclusive, CHX counter 44, Shiga toxin inh 77
CCOc1ccc(N(C)S(=O)(=O)c2ccc(C)c(C(=O)OCC(=O)c3c[nH]c4ccccc34)c2)cc1	Marburg entry inh 1.4µM
CC1=CC=CC2=NC(=O)CC(C)(C(=O)N(CC(=O)NC3CCCC3)c3ccc(F)cc3)N12 (centres undefined)	Marburg entry inh inconclusive (no result: LASV entry inh)
N#CCn1nnc(-c2ccc3c(c2)OCO3)n1	CHX counter 34
CC(=O)Nc1ccc(NC(=O)c2c(C)nn(-c3ccccc3)c2Cl)cc1C	none
COc1cccc(-c2ccc3nccn3c2)c1	none (no result: LASV entry inh, Marburg entry inh, CHX counter, Shiga toxin inh)
NC(=O)c1oc2ccccc2c1NC(=O)c1nc2ccccc2s1	Marburg entry inh inconclusive, CHX counter 41, Shiga toxin inh 99
CCOC(=O)C1(C)/C(=N/Nc2ccccc2Cl)C(=O)C(=O)N1c1ccccc1 (centres undefined)	none
O=C(O)/C=C/C(=O)NNC(=O)c1cccc(Br)c1	CHX counter 25.0, Shiga toxin inh 38.6
Nc1ccc(Cc2nc3cc4ccccc4cc3[nH]2)cc1	LASV entry inh 2.6µM, Marburg entry inh inconclusive, CHX counter 45, Shiga toxin inh 52
C/C(N)=C(/C#N)C(=O)CSc1nc2cc(Cl)ccc2s1	CHX counter 23.9, Shiga toxin inh active
CC(=O)/C(N=Nc1ccc(SC(F)F)cc1)=C(\C)O	CHX counter 44, Shiga toxin inh 59 (no result: LASV entry inh, Marburg entry inh)
O=S(=O)(NC1CCc2ccccc21)c1ccc(S(=O)(=O)N2CCCC2)cc1 (centres undefined)	LASV entry inh inconclusive, Marburg entry inh inconclusive
FC(F)(F)c1cnc(-c2cnc(-c3cccnc3)nc2)c(Cl)c1	CHX counter 48, Shiga toxin inh 116
CCc1cccc(N=c2c([N+](=O)[O-])nn(-c3ccc4c(c3)OCCO4)n2O)c1	AMA1 RON2 block inconclusive, LASV entry inh inconclusive, Marburg entry inh inconclusive, Shiga toxin inh 71
Fc1cccc(Oc2nc3ccccc3n3cccc23)c1	none
Cn1ncc(Cl)c(Oc2ccccc2)c1=O	none
CCOc1ccc2oc(C(=O)NC(C)(C)CC)c(C)c2c1	LASV entry inh inconclusive, Marburg entry inh inconclusive, CHX counter 48, Shiga toxin inh 67
Cc1ccc(Cn2cccc(NC(=O)NCc3ccccc3)c2=O)cc1	none
O=C(Nc1cccc(F)c1)c1ccc(-c2ccccc2C(F)(F)F)o1	Marburg entry inh inconclusive, CHX counter 31, Shiga toxin inh 50 (no result: AMA1 RON2 block)
COc1ccc(NC(=O)NC(C)c2c(-n3cccc3)sc3c2CCN(C)C3)c(OC)c1 (centres undefined)	none (no result: AMA1 RON2 block, Marburg entry inh, CHX counter, Shiga toxin inh)
CN(Cc1cccnc1)C(=O)c1ccc2nc(Cc3ccccc3F)oc2c1	CHX counter 43, Shiga toxin inh 61 (no result: LASV entry inh, Marburg entry inh)
Cc1ccc(C23CC4CC(CC(CC(=O)N5CCOCC5)(C4)C2)C3)cc1	LASV entry inh 8.2µM, Marburg entry inh inconclusive
Cc1noc(NS(=O)(=O)c2ccc(NC(=O)C(F)(F)C(F)(F)C(F)(F)F)cc2)c1C	none (no result: CHX counter, Shiga toxin inh)
Cc1cccc(Cc2cnc(NC(=O)C3=NCCN3)s2)c1	Marburg entry inh inconclusive
O=C(Nc1cccc2ccccc12)/C(=C/c1ccc([N+](=O)[O-])cc1)NC(=O)c1ccccc1	none
CCN(C(=O)c1nn(-c2ccc(OC)c(Cl)c2)c(=O)c2c1c1ccccc1n2C)c1cccc(C(F)(F)F)c1	LASV entry inh inconclusive (no result: AMA1 RON2 block, CHX counter, Shiga toxin inh)
Cc1ccc(NC(=O)NC2=NN(c3ccccc3)C(=O)/C2=C2/CCCN2C)cc1	CHX counter 27, Shiga toxin inh 90 (no result: LASV entry inh, Marburg entry inh)
O=C(c1ccccc1)C1(c2ccccc2)OC1c1ccccc1 (centres undefined)	none (no result: CHX counter, Shiga toxin inh)
NC(=O)C1=C[C@@H](c2csc3ccccc23)C[C@@H](OCCCCO)O1	none (no result: LASV entry inh, Marburg entry inh)
Cc1ccc(C(=O)NC2CCCCCC2)o1	CHX counter 20, Shiga toxin inh 40
Cc1ccc(Cn2cccc(-c3nc4ccccc4s3)c2=O)cc1	Marburg entry inh inconclusive, CHX counter 43, Shiga toxin inh 70
COc1ccc(/C=C2\NC(=S)N(CC3CCCO3)C2=O)c(OC)c1 (centres undefined)	CHX counter 23
c1ccc2sc(SCSc3nc4ccccc4s3)nc2c1	none (no result: LASV entry inh, Marburg entry inh)
O=C(c1ccccc1)N1N=C(C(F)(F)F)CC1(O)c1ccccc1 (centres undefined)	none (no result: LASV entry inh, Marburg entry inh, Shiga toxin inh)
COc1ccc(C(=O)NC(C)c2ccccc2)cc1Br (centres undefined)	LASV entry inh inconclusive
O=C(NC(C(=O)c1ccccc1)N1CCOCC1)c1ccccc1 (centres undefined)	CHX counter 16
O=C(c1ccccc1)c1ccc(N2CCNCC2)cc1	CHX counter 34, Shiga toxin inh active (no result: AMA1 RON2 block, LASV entry inh)
COc1cc(NC(=O)CN2CCN(CC(=O)Nc3ccccc3OC)CC2)cc(OC)c1	none (no result: LASV entry inh, Marburg entry inh)
CCOC(=O)c1c(C)oc2c1c(C(c1ccncc1)N1CCOCC1)c(O)c1ccccc12 (centres undefined)	AMA1 RON2 block inconclusive, LASV entry inh inconclusive, Marburg entry inh inconclusive, CHX counter 51, Shiga toxin inh 100
COc1ccc(-c2cccc(-c3cc(=O)oc4cc(OC)c(OC)c(OC)c34)c2)cc1	none (no result: LASV entry inh, Marburg entry inh)
Cc1cc2c(n1-c1ccc(C(=O)NCCc3ccc(Cl)cc3)cc1)CCC(C)C2 (centres undefined)	none (no result: AMA1 RON2 block, Marburg entry inh, CHX counter, Shiga toxin inh)
CCOC(=O)N1CCN(c2ncnc3c2[nH]c2ccc(F)cc23)CC1	Marburg entry inh inconclusive
O=C(NCc1ccccc1)c1ccc(OCC2CCCO2)cc1 (centres undefined)	none
COc1cccc(CNC(=O)CSc2c3c(nc4ccc(Cl)cc24)CCCC3)c1OC	none (no result: AMA1 RON2 block, CHX counter, Shiga toxin inh)
O=C(Nc1nc(-c2ccc(Cl)cc2)cs1)C1CCCO1 (centres undefined)	CHX counter 36, Shiga toxin inh 91
C/C(CCS(=O)(=O)c1ccccc1)=N/O	none
CC1(C(=O)NS(=O)(=O)C2CC2)CCCN(C(=O)c2ccc(F)cc2Cl)C1 (centres undefined)	none (no result: LASV entry inh, Marburg entry inh, CHX counter, Shiga toxin inh)
NC(=O)c1ccc(CSc2nc3ccccc3s2)cc1	LASV entry inh inconclusive, Marburg entry inh inconclusive, CHX counter 48, Shiga toxin inh 94
O=C1OCC2=C1C(c1ccc3c(c1)OCO3)Sc1ccccc1N2 (centres undefined)	Marburg entry inh inconclusive

Screens (PubChem BioAssay)
